# Laboratory results from PMC4336329 (PLoS ONE, 2015).
# Out of some 310,000 compounds screened, about 2,200 (0.71%) showed an effect of 50% or more. The effect is printed as a negative number. This is one part of a sample in which strong results are shown more often than they occur.
# Target: human ether-à-go-go-related gene (hERG) potassium channel (human, UniProt Q12809)
# Assay: primary screen, population patch clamp on CHO cells stably expressing hERG; higher = less effect of the substance
# human ether-à-go-go-related gene (hERG) potassium channel, sequence (Q12809 whole entry, looked up): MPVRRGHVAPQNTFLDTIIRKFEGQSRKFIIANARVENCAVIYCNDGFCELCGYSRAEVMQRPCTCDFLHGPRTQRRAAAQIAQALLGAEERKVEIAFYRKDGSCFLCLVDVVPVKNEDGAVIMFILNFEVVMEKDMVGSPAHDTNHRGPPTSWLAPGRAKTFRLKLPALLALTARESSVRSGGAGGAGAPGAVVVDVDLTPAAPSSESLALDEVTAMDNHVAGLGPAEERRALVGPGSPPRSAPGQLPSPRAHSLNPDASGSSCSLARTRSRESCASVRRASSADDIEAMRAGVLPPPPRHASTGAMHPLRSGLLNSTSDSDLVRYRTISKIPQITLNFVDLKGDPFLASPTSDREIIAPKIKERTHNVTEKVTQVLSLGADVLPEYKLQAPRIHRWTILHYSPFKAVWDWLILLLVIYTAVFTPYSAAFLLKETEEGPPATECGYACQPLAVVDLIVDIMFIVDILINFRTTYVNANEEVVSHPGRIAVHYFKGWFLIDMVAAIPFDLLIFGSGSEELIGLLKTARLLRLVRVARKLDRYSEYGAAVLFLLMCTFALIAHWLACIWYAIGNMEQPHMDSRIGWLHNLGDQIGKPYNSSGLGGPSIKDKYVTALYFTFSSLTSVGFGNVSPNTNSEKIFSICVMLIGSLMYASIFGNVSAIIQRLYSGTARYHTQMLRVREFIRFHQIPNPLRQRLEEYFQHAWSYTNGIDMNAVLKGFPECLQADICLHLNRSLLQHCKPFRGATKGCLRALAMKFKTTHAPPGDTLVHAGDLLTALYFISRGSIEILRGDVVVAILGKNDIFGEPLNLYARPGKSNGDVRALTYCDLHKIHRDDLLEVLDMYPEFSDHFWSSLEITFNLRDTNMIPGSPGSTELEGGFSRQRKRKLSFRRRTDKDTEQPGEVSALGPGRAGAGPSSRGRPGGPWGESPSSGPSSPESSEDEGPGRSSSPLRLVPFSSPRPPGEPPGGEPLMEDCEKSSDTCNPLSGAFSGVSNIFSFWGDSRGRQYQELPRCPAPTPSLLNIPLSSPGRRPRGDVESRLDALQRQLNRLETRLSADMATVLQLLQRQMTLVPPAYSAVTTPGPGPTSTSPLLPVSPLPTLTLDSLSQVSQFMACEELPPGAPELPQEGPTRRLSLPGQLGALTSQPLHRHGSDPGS
row,SMILES,"hERG current change (%, negative = inhibition) at 1uM"
1,O=C(CCCC(=O)OCC(=O)c1ccc(F)cc1)Nc1cc(C(F)(F)F)ccc1Cl,12%
2,CN(C)C/C=C(\c1ccc(Br)cc1)c1cccnc1.Cl.O,-35.3%
3,CCN1CCCC1CNc1ncnc2c1[nH]c1ccc(F)cc12 (centres unmarked),-81.4%
4,c1ccc(-c2nnc3sc(-c4csc5c4CCCC5)nn23)cc1,4.3%
5,c1ccc2c(c1)CCN(c1nc(CN3CCOCC3)nc3sc4c(c13)CCCC4)C2,14.5%
6,CCOc1ccccc1N1CCN(c2nc3ccccc3nc2C(C#N)C(=O)OC(C)C)CC1 (centres unmarked),12.5%
7,Cc1nc(-c2nnc(SCC(=O)Nc3cc(Cl)cc(Cl)c3)n2C)cs1,10.6%
8,CCOC(=O)c1ccc(NC(=O)CNC(=O)c2ccccc2)cc1,7.06%
9,CCN(CC(=O)NCc1ccc(Cl)cc1)C(=O)CCc1ccccc1,-19.8%
10,O=C(CSc1nnnn1-c1ccc2c(c1)OCCO2)OC1CCCCC1,6.23%
11,O=[N+]([O-])c1ccc(-n2nncc2-c2ccc(Cl)cc2)cc1,-60.4%
12,CCN1CCN(CCc2nc3cc([N+](=O)[O-])ccc3n2C)CC1,-1.88%
13,CC(=O)Nc1ccc(NC(=O)CSc2nccn2Cc2ccccc2)cc1,10.5%
14,CCn1c(C)[n+](CC)c2ccc(C(=O)N(C)c3ccccc3)cc21.[I-],25.5%
15,CCN(CC(=O)NCc1cccnc1)S(=O)(=O)c1ccc(OC)cc1,0.0713%
16,CN(C)CCN(C(=O)CN1C(=O)c2ccccc2C1=O)c1nc2cc3c(cc2s1)OCO3.Cl,7.04%
17,O=C(OCC(=O)N1CCOCC1)c1ccccc1O,13.6%
18,O=C(NCC1COc2ccccc2O1)c1ccc(NC(=O)c2ccco2)cc1 (centres unmarked),-1.42%
19,OCCC1CN(Cc2cccn2-c2nccs2)CCN1C1CCCCC1 (centres unmarked),-4.43%
20,CN(C)CCCN(C(=O)c1ccc(Br)s1)c1nc2cc3c(cc2s1)OCO3.Cl,4.06%
21,CCC1C(=O)C(C)(C)C(=O)OC1c1ccc([N+](=O)[O-])cc1 (centres unmarked),9.82%
22,CCCCCCCN1C(N(C)C)=NC[C@@H]1Cc1ccccc1,-69%
23,COc1ccc(CN2CCSc3sccc3C2=O)cc1,3.85%
24,CCOC(=O)c1nc2cc3n(c(CC(C)C)c-2c1C)CC(C)=C3C.Cl,-54.2%

row,SMILES,"hERG current change (%, negative = inhibition) at 1uM"
1,NC(=O)CSc1nnc(Cc2csc(Nc3ccc(F)cc3)n2)n1Cc1ccccc1,11.5%
2,CC(Oc1cc2oc(=O)c3c(c2cc1Cl)CCC3)C(=O)NCCCN1CCOCC1 (centres unmarked),13.3%
3,COc1ccc(S(=O)(=O)N(CC(=O)NCc2cccnc2)Cc2ccccc2)cc1,-51.2%
4,CC(Cc1ccccc1)NCC(=O)Nc1cc(N(C)C)nc2ccccc12.O=C(O)C(=O)O (centres unmarked),-73.5%
5,C/C(=N\Nc1nc2ccccc2[nH]1)c1cccs1,-0.576%
6,CCOC(=O)C1(CC2CCCCO2)CCN(Cc2cc(F)ccc2-n2cccn2)CC1 (centres unmarked),-14.9%
7,COc1ccccc1C1c2ccc3ccccc3c2Oc2ncn(CCN(C)C)c(=N)c21 (centres unmarked),-7%
8,O=C(O)C(=O)O.O=C(c1ccccc1)c1ccc(OCCOCCN2CCN(Cc3ccccc3)CC2)cc1,-82.8%
9,CCN(CC)CCN1C(=O)c2ccccc2NC1c1ccc(F)cc1 (centres unmarked),-30.5%
10,Cc1ccc(S(=O)(=O)c2cc3c(=O)n4ccccc4nc3n(CCCN3CCOCC3)c2=N)cc1C,2.37%
11,CC(C)OCP(=O)(c1ccccc1)c1ccccc1,6.74%
12,COc1ccccc1-n1c(/C=C/c2ccc(O)cc2)nc2ccccc2c1=O,13%
13,COc1cccc(CCc2nnc(CCC(=O)N3CCN(Cc4ccccn4)CC3)o2)c1,10.2%
14,Cc1ccc(-c2nc(CN3CCCC(C(=O)N4CCOCC4)C3)c(C)o2)cc1 (centres unmarked),-9.44%
15,COc1ccc(-n2nc(C(=O)NCC(=O)N3CCCCC3)c3ccccc3c2=O)c(OC)c1,15.2%
16,CC1CCCN(CC(O)COc2ccc(Cl)cc2)C1.Cl (centres unmarked),-32.2%
17,COc1ccc(CCNC(=O)C2CCN(Cc3nc(-c4cccc(Cl)c4)oc3C)CC2)cc1OC,-80.9%
18,CC(C)C(=O)N1CCN(c2ccccc2NC(=O)Cc2ccc(Cl)cc2)CC1,-38.9%
19,COc1cc(C(=O)N2CCN(C(=O)COc3ccc4ccccc4c3)CC2)cc(OC)c1OC,-54%
20,Cn1c(=O)[nH]c(=O)c2c1nc(SCCN1CCOCC1)n2Cc1ccccc1,-12%
21,Cc1ccc(NC(=O)CN2C(=O)CCSc3ccc(S(=O)(=O)N4CCCC4)cc32)cc1,19%
22,Cc1nc2scc(C)n2c(=O)c1S(=O)(=O)Nc1ccc(N2CCOCC2)cc1,5.65%
23,C=CCn1c(SCC(=O)C(C)(C)C)nnc1-c1cccs1,-9.56%
